VACV mCherry inh: vaccinia inhibition (mCherry reporter) | Vaccinia virus mCherry reporter infection, fluorescence | Potency, µM (top dose mostly 36.5 µM), most hits filed as inhibitors | hit rate 0.63% among 310,000 | AID 720579; calls by dose curve; tested in A549 cells; further: nearly all actives have a fitted effect of over 35% in size
Pf growth 48h: P. falciparum growth inhibition at 48 hours (one generation). P. falciparum luciferase growth in erythrocytes, 48 h. Potency, µM (highest dose often 28.7 µM), most hits filed as inhibitors. hit rate 5.9% among 310,000. AID 504832
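Growth was read as firefly luciferase luminescence after a 48 h, 37 C, 5% CO2 exposure of compounds to reporter-bearing P. falciparum cultures (0.1% parasitemia, 2% hematocrit final) in Albumax-supplemented RPMI 1640.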
HCV inh: HCV inhibition; Huh7.5.1 HCVcc-Cre infection, luciferase reporter, 44 h; Potency, µM (top dose mostly 41.8 µM), usual class: inhibitors; hit rate 3.4% among 340,000
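Reporter virus HCVcc-Cre (~0.5 moi) infects cells exposed to compound; seeding density 1,000 cells/well with 4 h settling beforehand. Luminescence, 15 sec read, taken 44 h post-infection following a 15 min RT substrate incubation.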
Pf growth 96h: inhibits malaria parasite growth, 96 h | P. falciparum luciferase reporter growth, 96 h | Potency, µM (highest dose often 28.7 µM), most hits filed as inhibitors | hit rate 6.9% among 320,000
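Plates of compound plus infected erythrocytes (2% hematocrit, 0.05% parasitemia final) incubate 96 hours, 37 C, 5% CO2. Detection reagent added; reduced luminescence from the parasites' luciferase reporter flags inhibition.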
Vaccinia Venus: inhibitors of vaccinia virus (Venus reporter); Potency, µM (titrated, usually from 36.5 µM), most hits filed as inhibitors; hit rate 0.46% among 330,000; Vaccinia virus Venus reporter expression, fluorescence; calls by dose curve; tested in A549 cells; further: nearly all actives have a fitted effect of over 30% in size
NS1 inh: blocks influenza NS1 protein function. AID 2326. hit rate 0.4% among 270,000. Potency, µM (highest dose often 46.1 µM); calls by dose curve; further: actives are rising curves; nearly all actives have a fitted effect of over 50% in size
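In this qHTS, NS1 from influenza A is expressed in budding yeast, where it slows growth. Cells are switched from glucose to 2% galactose medium (pH 6.0, -URA), treated with compound, and growth recovery is read at OD600.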
Of the large screens only hits and unclear results are named; the others gave an inactive call. A selection: hits, their analogues and other compounds. The true share with any hit is near 11%. Unless noted, the call rests on the fitted dose curve; in most records, active means well fitted inhibition curve with a large enough effect; inconclusive means small, poorly fitted or top-dose-only effect, or another doubt; inactive means no such curve, though single readings can be large or run the other way.

CCOc1ccc(S(=O)(=O)N2CCC(C(=O)NCc3ccco3)CC2)cc1C	VACV mCherry inh inconclusive, Pf growth 48h inconclusive, Pf growth 96h 1.9µM
O=C(COc1ccc(Br)cc1CO)Nc1ccc(S(=O)(=O)N2CCCC2)cc1	Pf growth 48h 9.28µM, HCV inh inconclusive, Pf growth 96h inconclusive (no result: NS1 inh)
COCCCn1cc(C(=O)c2cc(Br)ccc2O)cc(C#N)c1=O	VACV mCherry inh inconclusive, Pf growth 48h inconclusive, Pf growth 96h 9.3µM (no result: NS1 inh)
CC(C)CC(NC(=O)OC(C)(C)C)c1cn([C@@H](Cc2cc3ccccc3[nH]2)C(=O)N2CCN(C(=O)OC(C)(C)C)CC2)nn1 (some centres not stated)	Pf growth 48h inconclusive, HCV inh inconclusive, Pf growth 96h 5.2µM, Vaccinia Venus inconclusive
Cc1ccc(OCC(=O)Nc2ccc(S(=O)(=O)N3CCOCC3)cc2)c(Br)c1	VACV mCherry inh inconclusive, Pf growth 48h 10.4µM, Pf growth 96h inconclusive, Vaccinia Venus inconclusive (no result: HCV inh)
N#Cc1c(N)nc(SCc2ccccn2)c(C#N)c1-c1cccs1	Pf growth 48h inconclusive, HCV inh inconclusive (no result: VACV mCherry inh, Pf growth 96h, Vaccinia Venus)
CCc1cc(C(=O)N2CCCC(N3CCN(c4cccc(C(F)(F)F)c4)CC3)C2)n(C)n1 (configuration not stated)	Pf growth 48h inconclusive, HCV inh 10µM (no result: VACV mCherry inh, Vaccinia Venus)
CCCCOCCCN1CC(=O)N2[C@@H](Cc3c([nH]c4ccccc34)C2(C)C)C1=O	VACV mCherry inh inconclusive, Pf growth 48h inconclusive, Pf growth 96h 9.3µM
Cc1ccccc1NC(=O)c1cc(C(=O)c2cc(Cl)ccc2O)cn(-c2ccccc2C)c1=O	VACV mCherry inh inconclusive, Pf growth 48h 0.465µM, HCV inh 12.6µM, Pf growth 96h 0.738µM, Vaccinia Venus inconclusive
COc1ccccc1-n1c(/C=C/c2ccc(O)cc2)nc2ccccc2c1=O	Pf growth 48h 13.1µM, HCV inh inconclusive
Cn1c(=S)[nH]c2cccnc21	Pf growth 96h 8.3µM
Cc1nc2ccccc2c(=O)n1Nc1cccc(Cl)c1	Pf growth 48h 2.9µM, Pf growth 96h 5.9µM
CCCC1O[C@@H]2C[C@H]3[C@@H]4CCC5=CC(=O)C=C[C@]5(C)[C@H]4[C@@H](O)C[C@]3(C)[C@]2(C(=O)CO)O1 (some centres not stated)	Pf growth 48h 4.1µM, Pf growth 96h 2.3µM
CCN(CC(=O)Nc1cc(Cl)ccc1C)C(=O)CCS(=O)(=O)c1ccc(Cl)cc1	VACV mCherry inh 11µM, HCV inh inconclusive, Vaccinia Venus inconclusive
CCn1c(CNC(=O)C23CC4CC(CC(C4)C2)C3)nnc1SCC(=O)Nc1nnc(C)s1	Pf growth 96h 7.38µM (no result: Pf growth 48h)
COCC(=O)N(CCc1ccc(OC)cc1)Cc1nc2ccccc2c(=O)[nH]1	Pf growth 48h inconclusive
CCN(Cc1nc2ccccc2c(=O)[nH]1)C(=O)c1cccc(OCc2c(C)noc2C)c1	Pf growth 48h 6.6µM, HCV inh inconclusive, Pf growth 96h inconclusive (no result: NS1 inh)
O=C(Nc1ccc(Cl)cn1)C1C(c2ccccc2)C1(Cl)Cl (configuration not stated)	none
O=C(C1CCC1)N(CCc1ccccc1)Cc1nc2ccccc2c(=O)[nH]1	Pf growth 48h inconclusive
O=C1c2ccccc2-c2cc3ccccc3cc21	HCV inh inconclusive (no result: Pf growth 48h, Pf growth 96h, NS1 inh)
CC(NC(N)=O)C12CC3CC(CC(C3)C1)C2 (configuration not stated)	none (no result: VACV mCherry inh, Vaccinia Venus)
CCOC(=O)c1cnc2c(c(C)nn2C)c1Oc1ccc(Cl)cc1	Pf growth 48h inconclusive, Pf growth 96h 1.5µM (no result: VACV mCherry inh, Vaccinia Venus)
O=C(NCCCN1CCOCC1)c1ccc(Cl)c([N+](=O)[O-])c1	none (no result: Pf growth 48h, Pf growth 96h, NS1 inh)
Cc1cc(C)n2nc(-c3ccccc3)cc2n1	HCV inh inconclusive
CC(=O)OC1CCC2(C)C(CCC3C2CC(=O)C2(C)C3CC(N3CC3)C2C(C)=O)C1 (configuration not stated)	Vaccinia Venus inconclusive (no result: Pf growth 48h, Pf growth 96h, NS1 inh)
COc1cc(S(=O)(=O)N(Cc2cccs2)CC2CCCO2)ccc1-n1cnnn1 (configuration not stated)	Pf growth 96h 4.15µM
C/C=C/c1cc(CN2CCN(c3ccc(OC)cc3)CC2)c(O)c(OC)c1	VACV mCherry inh inconclusive, Pf growth 48h 1.5µM, Pf growth 96h inconclusive, Vaccinia Venus inconclusive (no result: NS1 inh)
COc1cc(C2/C(=C(/O)c3ccc(OCC(C)C)cc3)C(=O)C(=O)N2CCN(C)C)ccc1O (configuration not stated)	VACV mCherry inh inconclusive, Pf growth 96h 12µM, NS1 inh inconclusive
COc1ccc2[nH]cc(CCNC(=O)c3ccccc3Cl)c2c1	VACV mCherry inh inconclusive

High-throughput results (PubChem BioAssay)
